Assay outcomes from PubChem.
Compounds with a hit are over-represented: about 4.6% of the library has one in this group of screens.
D1 ag – agonists of human D1 dopamine receptor | AID 504660 | 360,000 compounds, 1% hits | activation, % at 2 µM | P21728 | HEK293 T-REx D1 cells, calcium flux, agonist mode; also: 0% is about no effect
Target sequence (P21728 whole entry, looked up): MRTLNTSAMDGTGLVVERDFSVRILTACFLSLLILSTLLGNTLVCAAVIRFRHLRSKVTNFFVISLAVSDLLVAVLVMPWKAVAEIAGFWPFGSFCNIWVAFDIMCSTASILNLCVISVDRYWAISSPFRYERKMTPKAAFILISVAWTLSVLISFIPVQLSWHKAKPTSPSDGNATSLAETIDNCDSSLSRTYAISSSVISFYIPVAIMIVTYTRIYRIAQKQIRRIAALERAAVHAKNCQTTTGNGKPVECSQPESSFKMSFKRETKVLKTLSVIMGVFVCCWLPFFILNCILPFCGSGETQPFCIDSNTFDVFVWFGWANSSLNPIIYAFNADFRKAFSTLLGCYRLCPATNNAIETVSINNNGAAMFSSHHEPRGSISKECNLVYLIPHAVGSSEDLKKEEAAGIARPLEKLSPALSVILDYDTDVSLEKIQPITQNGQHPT
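Inducible HEK293 T-REx D1 cells, force-coupled to calcium signalling, were plated at 4000 cells/well with tetracycline and held overnight at 30 C. After no-wash calcium dye loading, compound-evoked calcium rise over 180 s flagged agonists.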
D1 antagonist – antagonists of human D1 dopamine receptor. AID 504652. 360,000 compounds, 3.2% hits. HEK293 TREx D1 cells, calcium flux, dopamine EC80; stronger effect = lower value. activity change, negative = inhibition, % at 10 µM. P21728; in the data active = activity change below about -30%; also: % is scaled to controls: 0 for no effect and ±100 for the full control effect
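Allosteric or orthosteric antagonism assessed as attenuation of the calcium response to EC80 dopamine, added 180 s after compound, in induced HEK293 Trex D1 cells loaded with no-wash calcium dye.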
TRHR PAM – allosteric enhancers of human TRH receptor. TRHR cells, fluo-8 calcium fluorescence, EC20 TRH enhancement. enhancement, % at 2 µM. P34981. 360,000 compounds, 0.66% hits; in the data active = enhancement above about 30%; also: 0% is about no effect
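Enhancer read-out: after compound pinning and an initial kinetic agonist-mode read, an EC20 of TRH (10 nM final) was injected and fluo-8 calcium signal (Ex 480/Em 530) followed at 1 s/cycle for 100 cycles in TRHR-expressing cells.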
TRHR agonist – TRH receptor (human) agonism; P34981; TRHR cells, calcium flux fluo-8, FDSS agonist mode; activation, % at 2 µM; 360,000 compounds, 0.18% hits; AID 493084; also: 0% is about no effect
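Read-out: compound-evoked intracellular calcium rise in TRHR cells, fluo-8 dye, kinetic FDSS fluorescence at 1 s/cycle following a 10-cycle baseline. Cells cultured overnight before dye loading (30 min–1.5 h, RT).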
D1 potentiator – enhances dopamine response at the human D1 receptor; P21728; HEK293 TREx D1 cells, calcium flux, dopamine EC20 potentiation; potentiation, % at 10 µM; 360,000 compounds, 0.036% hits; in the data active = potentiation above about 30%; also: 0% is about no effect
* hit, by the source's call; . = no result shown; ! = not active in a repeat. Rule as the data show it, unless noted: active = activation above about 30%; inactive = the rest.

SMILES	D1 ag	D1 antagonist	TRHR PAM	TRHR agonist	D1 potentiator
CCCCNC(=O)N1CCC(CCC(=O)N(C)Cc2ccccc2)CC1	-2	25	-6	0	-7
COc1cc(OC)cc(C(=O)NC2CC3CCC(C2)N3Cc2ccco2)c1 (stereo unspecified)	0	-35*	-3	0	-11
O=C1CCCN1CCCNC(=S)Nc1ccccc1	5	-38*	4	0	-3
O=C(NC1CCCC1)C(c1ccncc1)N(C(=O)Cc1cccs1)c1cccc(F)c1 (stereo unspecified)	1	-32*	1	-1	-4
O=C(CNC(=O)c1ccc2cc[nH]c2c1)OC(C(=O)Nc1cc(C(F)(F)F)ccc1Cl)c1ccccc1 (stereo unspecified)	7	-7	-4	-2	-2
O=C(COc1ccc(Cl)cc1)NCc1ccccc1	1	-12	-2	0	-3
CCOC(=O)c1c(N2C(=O)Nc3ccccc3N2O)n[nH]c1-c1cccc(Cl)c1	-2	-1	9	0	-6
Oc1ccccc1Nc1nc(NCc2ccccc2)c2ccccc2n1	1	4	1	0	4
COc1ccc(S(=O)(=O)N(C)CC(=O)NCCC2=CCCCC2)cc1	3	-6	35*	-1	-2
O=C(COC(=O)CNC(=O)c1cccc(F)c1)NCCC1=CCCCC1	0	3	3	0	-7
CCOc1ccc2c(c1)c(=O)c(S(=O)(=O)c1ccc(C)cc1)cn2Cc1ccccc1Cl	7	-21	-4	2	-2
Cc1cccc(NC(=O)Cn2c(=O)oc3cc(S(=O)(=O)NCc4ccccc4)ccc32)c1	4	-35*	0	0	-4
Cc1ccc(C)c(N2CCN(C(=O)NCc3noc4ccccc34)CC2)c1	1	-42*	-1	0	-2
CCC(C)C(NC(=O)C1CCC(C)CC1)C(=O)Nc1ccc(OC)cc1 (stereo unspecified)	1	9	2	-1	-3
COc1ccc(CCNC(=S)NC(=O)c2ccc(Br)cc2)cc1OC	2	-5	-5	0	1
COc1ccc(CN2C3CCCC2CC(NC(=O)/C=C/c2ccccc2)C3)cc1 (stereo unspecified)	77*	-51*	-1	-1	-4
COc1ccc(N2CCN(c3csc4ccc(Cl)cc4c3=O)CC2)cc1	43*	10	4	1	0
CCOc1ccc(-c2nonc2NC(=O)c2oc3ccc(Cl)cc3c2C)cc1	1	-32*	-1	0	3
Cc1ccccc1NC(=O)CSc1nnc(-c2cccs2)o1	18	7	2	-3	-1
Cc1cc(C)nc(NC2=NCC(=O)N2c2ccc3c(c2)OCCO3)n1	-1	-84*	4	0	-2
Cc1[nH]cc(Br)c(=O)c1Oc1ncc(C(F)(F)F)cc1Cl	2	-35*	-7	0	-8
Cc1ccc(C)c(-n2c(-c3ccc(Br)cc3)csc2=NC(=O)c2ccccc2F)c1	8	-42*	5	1	12
CNC(=O)NC(=O)CSc1nnc(-c2ccco2)n1-c1ccccc1	4	-3	-4	-1	2
CCOc1ccccc1CNC(=O)CCCn1ncn2c(cc3occc32)c1=O	1	-40*!	-4	0	-2
Cc1ccc(S(=O)(=O)Nc2cc(Cl)ccc2-n2cncn2)cc1	1	-38*	9	0	2
Cc1c(O)c2ccccc2oc1=O	1	1	39*	0	2
COc1ccc(NC(=S)NCc2ccccc2Cl)c(OC)c1	-2	-33*	-10	0	-9
CCSc1nnc(NC(=O)C2C3CCC(C3)C2C(=O)O)s1 (stereo unspecified)	1	-3	9	0	8
CCOC(=O)N1CCN(C(=O)COc2ccc3c(c2)C(=O)CC2(CCN(C(C)=O)CC2)O3)CC1	4	0	-3	0	-2
O=C(NNC(=S)NC(=O)c1sc2ccccc2c1Cl)c1ccc(Cl)cc1	141*	-38*	-3	1	-5
